# According to PubChem BioAssay (NCI):
# Compounds without any hit were thinned out: in the full panel of roughly 83,000, 20% have a hit.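 Each cell line was grown in a 96-well plate and treated with one concentration of compound for 48 hours. Values below 10 were considered active.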 Unmarked numbers belong to inactive results. Active and inactive are the calls of the source.
# Tested on: OVCAR-5 ovarian
# Assay: NCI-60 one-dose screen, 48 h (100 = growth as untreated, 0 = no growth, -100 = all killed)
# Details: 10 µM
# Procedure: Growth inhibition of the OVCAR-5 human tumor cell line is measured as a screen for anti-cancer activity. Cells are grown in 96 well plates and exposed to the test compound for 48 hours. Compounds are tested at a single concentration, which is 10^-5 M for most compounds. The reported endpoint is percent growth (GI% or GIPRCNT), where numbers from 0 - 100% represent growth inhibition, and numbers from -100% - 0 represent cell death. For example, a value of 40 represents 60% growth inhibition. A value of 0 means no net growth occurred over the course of the experiment. A value of -40 indicates 40% of cells at the beginning of the experiment died by the end of the experiment. A value of -100 means all cells are dead at the end of the experiment.
# NCI-60 Human Tumor Cell Lines Screen was performed using the standard one-dose NCI protocol, which is described in more detail at https://dtp.cancer.gov/discovery_development/nci-60/default.htm.
# Compounds with GIPRCNT values below 10 were considered active. Activity score was based on GIPRCNT using the following formula: […]
# Score is 0 for GIPRCNT values of 100 or above, 50 for GIPRCNT values of 0, and 100 for GIPRCNT values of -100.
row,Structure (SMILES),growth
1,O=C(CC(CC(=O)c1ccccc1)c1ccccc1O)c1ccccc1,96.9%
2,COc1ccccc1-n1c(-c2csc(NC(C)=O)n2)n[nH]c1=S,119%
3,CN(C)CCOc1ccccc1NC1=C(Cl)C(=O)C(Nc2ccccc2OCCN(C)C)=C(Cl)C1=O,109%
4,O=C(CCn1cnc2c(cc(-c3ccccc3)n2-c2ccccc2)c1=O)Nc1ccc(F)cc1,85.8%
5,N#Cc1ccc(C(=O)CSc2nccc(Nc3ccc(C(=O)O)cc3)n2)cc1,102%
6,CC(=O)Oc1cc(OC(C)=O)c2ccccc2c1OC(C)=O,115%
7,COc1ccc(-c2nnc(SCC(=O)Nc3ccc(C(=O)/C=C/c4ccccc4)cc3)n2-c2ccccc2)cc1OC,104%
8,O=c1c(Br)ccc(Br)cc1Br,4.49% (active)
9,COc1cc2cc(Oc3ccc(NC(=O)Nc4cccc(C(F)(F)F)c4)cc3)c(C)nc2cc1OC,27.8%
10,COc1cc2cc(Oc3ccc(NC(=O)Nc4ccc(Cl)c(Cl)c4)cc3)c(C)nc2cc1OC,53%
11,O=C(CCCCNC(=O)c1nc(-c2ccccc2)n(-c2ccccc2)n1)NO,85%
12,CCOC(=O)c1sc2ncnc(Nc3ccc4c(cnn4C(=O)Nc4ccc(C)c(Cl)c4)c3)c2c1C,110%
13,CCN(CCCNc1cc2c(c(N)c1S(=O)(=O)O)C(=O)c1ccccc1C2=O)c1ccccc1,107%
14,O=C(N/N=C/c1ccc(Cl)cc1)c1ccc(Cc2n[nH]c(=O)c3cccnc23)cc1,99.7%
15,CCCN(CCC)C(=O)[C@H](CC)[C@@H]1CC[C@@H](C)[C@@H]([C@H](C)[C@@H](O)[C@@H](C)C(=O)[C@H](CC)C2O[C@]3(C=C[C@@H](O)[C@]4(CC[C@@](C)([C@H]5CC[C@](O)(CC)[C@H](C)O5)O4)O3)[C@H](C)C[C@@H]2C)O1 (stereo not given in full),11.4%
16,CCn1c2ccc(O)cc2c2c(C)c3c[n+](C)ccc3c(C)c21,88.7%
17,NC(N)=N/N=C(\N=Nc1ccccc1)c1ccc(Cl)cc1,24.9%
18,COc1ccc(NC(=O)C2CC3C=CC2C3)c([N+](=O)[O-])c1 (stereo not given),96.5%
19,CCOC(=O)c1cc(C(=O)c2ccc(F)cc2F)n2ccccc12,99.7%
20,COc1cc(/C=C2\CCCC3C2=Nc2ccccc2NC3c2cc(OC)c(OC)c(OC)c2)cc(OC)c1OC (stereo not given),16.5%

row,Structure (SMILES),growth
1,COc1cc2c(cc1NC(=O)C(Cl)Cl)-c1ccc(NC(=O)C(Cl)Cl)cc1C2,10.2%
2,COc1cc2ncnc(NC3CCC(O)CC3)c2cc1OC (stereo not given),92.1%
3,OC(CNc1ccnc2cc(Cl)ccc12)CNC1CCCCC1 (stereo not given),87.4%
4,O=C(CCl)Oc1ccc(OC(=O)CCl)cc1,111%
5,IC(I)I,94.1%
6,NC(N)=N/N=C(\c1ccccc1)C(O)c1ccccc1 (stereo not given),112%
7,C=CCN(CC=C)C(=O)[C@H](CC)[C@@H]1CC[C@@H](C)[C@@H]([C@H](C)[C@@H](O)[C@@H](C)C(=O)[C@H](CC)C2O[C@]3(C=C[C@@H](O)[C@]4(CC[C@@](C)([C@H]5CC[C@](O)(CC)[C@H](C)O5)O4)O3)[C@H](C)C[C@@H]2C)O1 (stereo not given in full),31.9%
8,Nc1ccn(Cc2nnc(CCC(=O)c3nc4ccccc4[nH]3)o2)c(=O)n1,98%
9,COc1ccc(-c2nc(-c3nc4ccc(C)cc4[nH]3)cc3c2[nH]c2ccccc23)cc1,83.9%
10,O=C1/C=C/[C@@H](O)[C@@H]2C[C@@H](O)C[C@H]2/C=C/CCC[C@@H](C(F)(F)F)O1,107%
11,COC(=O)CC[C@@H](C)[C@H]1CC[C@H]2[C@@H]3CC[C@@H]4C[C@H](O)CC[C@]4(C)[C@H]3C[C@H](O)[C@]12C,109%
12,S=C(SSC(=S)N(c1ccccc1)c1ccccc1)N(c1ccccc1)c1ccccc1,111%
13,O=[N+]([O-])c1cccc(/C=N/NC(=S)NC23CC4CC(CC(C4)C2)C3)c1,101%
14,O=C(COc1cccc(/C=C2\CSc3ccc(Cl)cc3C2=O)c1)c1ccc(Cl)cc1,86.7%
15,OCCn1cccn1,107%
16,O=S(=O)(NCCCNc1nccc(-c2cn(-c3ccccc3)nc2-c2ccc(Cl)c(O)c2)n1)c1ccccc1,118%
17,C[C@]12CCC3c4ccc(O)cc4C[C@@H](CCCCCCCCCS(=O)CCCC(F)(F)C(F)(F)F)C3C1CC[C@@H]2O (stereo not given in full),84.5%
18,COc1ccc(C(=O)c2cc3c(OC)c(OC)c(OC)cc3[nH]2)cc1,68.4%
19,O=C(COc1cccc(/C=C2\CSc3ccccc3C2=O)c1)c1ccc(Cl)cc1,19.5%
20,CSc1nc2c(c(=O)n1C)CN(Cc1ccccc1)C(=O)CN2,94.4%
